According to publication PMC7862700, “An all-to-all approach to the identification of sequence-specific readers for epigenetic DNA modifications on cytosine”:

What was measured:
Assay in all cases: DAPPL (digital affinity profiling via proximity ligation, sequencing); 10 mM Tris-HCl pH 7.5, 50 mM NaCl, 1 mM DTT, 4% glycerol, room temperature, 30 min; GST-TFs on glutathione beads, 16-mer random dsDNA library, 0.1% formaldehyde crosslink after washing; high values mean tight binding
Conditions in all cases: protein: recombinant; tags: N-terminal GST; dsDNA, one strand shown
GABPA = target: T1, GABPA (Homo sapiens, UniProt Q06546 1-454)
T1 sequence: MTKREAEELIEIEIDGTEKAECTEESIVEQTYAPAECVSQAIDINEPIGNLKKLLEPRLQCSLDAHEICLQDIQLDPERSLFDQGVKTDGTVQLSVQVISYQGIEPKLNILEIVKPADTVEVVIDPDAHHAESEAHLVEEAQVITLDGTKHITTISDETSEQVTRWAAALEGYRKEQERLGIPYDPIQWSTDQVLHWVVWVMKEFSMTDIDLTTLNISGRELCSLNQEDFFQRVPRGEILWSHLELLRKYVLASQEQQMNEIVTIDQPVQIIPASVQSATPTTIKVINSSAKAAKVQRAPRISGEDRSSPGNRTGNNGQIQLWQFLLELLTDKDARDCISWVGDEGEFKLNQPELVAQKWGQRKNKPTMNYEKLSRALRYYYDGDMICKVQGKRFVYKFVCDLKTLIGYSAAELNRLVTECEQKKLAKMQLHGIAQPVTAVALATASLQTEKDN
Summary of the method: (§1)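 Beads coated with glutathione captured GST-fused human transcription factors that had been expressed in yeast, and the factors were then given DNA barcodes and pooled with a tag-only sample. The pools were incubated with 200 nmole of a random double-stranded 16-mer DNA library in Tris/NaCl/DTT/glycerol buffer for 30 min at room temperature, washed, crosslinked with 0.1% formaldehyde and proximity-ligated with BsaI/T4 ligase at 37 °C for 1 h. PCR amplification and Illumina NextSeq500 sequencing came last. Binding signal is each hexamer's read frequency for a factor divided by its frequency for the tag-only sample.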

ELF1 = ELF1 (Homo sapiens, UniProt P32519 1-619)
Summary of the method: as §1

ELK3 = target: T2, ELK3 (Homo sapiens, UniProt P41970 1-407)
T2 sequence: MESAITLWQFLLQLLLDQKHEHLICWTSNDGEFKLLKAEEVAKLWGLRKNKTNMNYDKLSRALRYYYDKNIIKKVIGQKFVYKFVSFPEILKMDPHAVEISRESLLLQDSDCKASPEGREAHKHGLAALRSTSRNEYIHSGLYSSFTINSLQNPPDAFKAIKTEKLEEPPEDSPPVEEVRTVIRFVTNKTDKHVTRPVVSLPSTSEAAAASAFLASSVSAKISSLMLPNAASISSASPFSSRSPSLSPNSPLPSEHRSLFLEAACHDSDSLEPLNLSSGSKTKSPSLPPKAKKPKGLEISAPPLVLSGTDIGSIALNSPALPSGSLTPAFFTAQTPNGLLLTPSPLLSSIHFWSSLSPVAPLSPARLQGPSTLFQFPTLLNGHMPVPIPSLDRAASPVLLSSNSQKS
Summary of the method: as §1

ETV5 = ETV5 (Homo sapiens, UniProt P41161 1-510)
Summary of the method: as §1

ELF3 = target: T3, ELF3 (Homo sapiens, UniProt P78545 1-371)
T3 sequence: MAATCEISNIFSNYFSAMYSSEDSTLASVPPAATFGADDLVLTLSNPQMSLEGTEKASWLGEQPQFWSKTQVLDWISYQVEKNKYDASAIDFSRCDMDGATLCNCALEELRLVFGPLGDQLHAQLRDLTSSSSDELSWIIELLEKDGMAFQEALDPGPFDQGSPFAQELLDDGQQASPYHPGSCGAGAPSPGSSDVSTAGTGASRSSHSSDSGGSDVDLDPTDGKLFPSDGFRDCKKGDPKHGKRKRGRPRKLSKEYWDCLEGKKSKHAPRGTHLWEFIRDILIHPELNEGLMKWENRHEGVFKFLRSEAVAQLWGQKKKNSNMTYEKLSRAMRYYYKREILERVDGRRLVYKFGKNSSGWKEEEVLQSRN
Summary of the method: as §1

ETV6 = ETV6 (Homo sapiens, UniProt P41212 1-452)
Summary of the method: as §1

ERG = target: T4, ERG (Homo sapiens, UniProt P11308 1-479)
T4 sequence: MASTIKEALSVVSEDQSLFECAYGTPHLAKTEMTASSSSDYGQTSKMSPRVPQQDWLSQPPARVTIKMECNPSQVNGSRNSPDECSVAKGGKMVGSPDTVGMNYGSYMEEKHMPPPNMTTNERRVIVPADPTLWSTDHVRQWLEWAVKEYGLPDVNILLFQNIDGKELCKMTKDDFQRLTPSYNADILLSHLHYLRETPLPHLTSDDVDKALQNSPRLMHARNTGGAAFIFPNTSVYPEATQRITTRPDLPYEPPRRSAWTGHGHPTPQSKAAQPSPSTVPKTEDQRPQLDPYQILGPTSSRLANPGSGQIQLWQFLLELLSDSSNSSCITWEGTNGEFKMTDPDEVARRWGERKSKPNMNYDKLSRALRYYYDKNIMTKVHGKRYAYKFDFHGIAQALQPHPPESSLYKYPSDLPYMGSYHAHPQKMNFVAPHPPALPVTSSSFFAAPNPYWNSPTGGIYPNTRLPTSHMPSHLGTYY
Summary of the method: as §1

EHF = target: T5, EHF (Homo sapiens, UniProt Q9NZC4 1-300)
T5 sequence: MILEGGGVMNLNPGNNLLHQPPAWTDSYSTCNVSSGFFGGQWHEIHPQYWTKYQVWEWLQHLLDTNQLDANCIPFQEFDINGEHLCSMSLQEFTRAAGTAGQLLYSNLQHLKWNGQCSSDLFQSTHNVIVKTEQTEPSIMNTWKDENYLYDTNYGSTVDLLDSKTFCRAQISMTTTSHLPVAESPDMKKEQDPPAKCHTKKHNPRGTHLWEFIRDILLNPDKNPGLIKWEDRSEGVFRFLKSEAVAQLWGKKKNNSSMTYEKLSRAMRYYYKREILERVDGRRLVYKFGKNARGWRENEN
Summary of the method: as §1

SPIB = SPIB (Homo sapiens, UniProt Q01892 1-262)
Summary of the method: as §1

ETV1 = ETV1 (Homo sapiens, UniProt P50549 1-477)
Summary of the method: as §1

SPDEF = target: T6, SPDEF (Homo sapiens, UniProt O95238 1-335)
T6 sequence: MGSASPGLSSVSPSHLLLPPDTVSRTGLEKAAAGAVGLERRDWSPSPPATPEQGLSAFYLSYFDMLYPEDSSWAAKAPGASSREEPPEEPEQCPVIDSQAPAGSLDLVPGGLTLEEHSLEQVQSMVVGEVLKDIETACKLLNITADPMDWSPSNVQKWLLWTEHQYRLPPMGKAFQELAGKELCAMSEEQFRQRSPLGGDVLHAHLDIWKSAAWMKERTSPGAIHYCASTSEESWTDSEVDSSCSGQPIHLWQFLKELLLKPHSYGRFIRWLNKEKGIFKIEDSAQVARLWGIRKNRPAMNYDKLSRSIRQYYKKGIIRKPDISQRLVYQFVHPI
Summary of the method: as §1

ETV3 = target: T7, ETV3 (Homo sapiens, UniProt P41162-2 1-143)
T7 sequence: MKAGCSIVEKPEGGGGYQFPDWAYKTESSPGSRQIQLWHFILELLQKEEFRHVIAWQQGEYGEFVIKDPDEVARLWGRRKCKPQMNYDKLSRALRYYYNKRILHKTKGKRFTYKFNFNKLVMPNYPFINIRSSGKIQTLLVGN
Summary of the method: as §1

Chain of ETV5 (P41161 whole entry): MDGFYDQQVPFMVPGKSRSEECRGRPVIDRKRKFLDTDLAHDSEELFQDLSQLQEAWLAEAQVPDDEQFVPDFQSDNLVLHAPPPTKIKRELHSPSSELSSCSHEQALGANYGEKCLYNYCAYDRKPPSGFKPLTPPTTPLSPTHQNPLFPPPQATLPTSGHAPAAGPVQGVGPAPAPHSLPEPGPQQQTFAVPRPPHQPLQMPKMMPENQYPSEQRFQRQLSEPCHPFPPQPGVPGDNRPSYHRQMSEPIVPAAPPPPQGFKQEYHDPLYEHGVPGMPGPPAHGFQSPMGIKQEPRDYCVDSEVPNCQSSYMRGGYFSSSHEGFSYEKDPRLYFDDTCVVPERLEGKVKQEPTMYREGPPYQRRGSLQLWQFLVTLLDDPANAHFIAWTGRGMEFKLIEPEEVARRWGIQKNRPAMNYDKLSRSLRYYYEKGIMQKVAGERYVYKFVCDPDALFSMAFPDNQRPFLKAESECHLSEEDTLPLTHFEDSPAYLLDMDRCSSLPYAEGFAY
Chain of ETV1 (P50549 whole entry): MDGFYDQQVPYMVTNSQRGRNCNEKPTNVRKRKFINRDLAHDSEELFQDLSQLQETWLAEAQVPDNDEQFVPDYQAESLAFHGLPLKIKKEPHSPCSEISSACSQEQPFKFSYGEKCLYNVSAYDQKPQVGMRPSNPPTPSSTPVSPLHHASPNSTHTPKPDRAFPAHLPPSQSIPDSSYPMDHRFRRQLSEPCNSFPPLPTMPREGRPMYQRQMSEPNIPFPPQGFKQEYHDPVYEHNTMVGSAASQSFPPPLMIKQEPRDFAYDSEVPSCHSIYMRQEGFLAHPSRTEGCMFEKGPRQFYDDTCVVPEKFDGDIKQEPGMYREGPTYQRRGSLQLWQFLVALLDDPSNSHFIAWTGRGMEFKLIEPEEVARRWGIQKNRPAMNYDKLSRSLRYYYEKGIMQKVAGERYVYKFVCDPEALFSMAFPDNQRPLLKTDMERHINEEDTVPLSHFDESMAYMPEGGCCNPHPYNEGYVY
Chain of ETV6 (P41212 whole entry): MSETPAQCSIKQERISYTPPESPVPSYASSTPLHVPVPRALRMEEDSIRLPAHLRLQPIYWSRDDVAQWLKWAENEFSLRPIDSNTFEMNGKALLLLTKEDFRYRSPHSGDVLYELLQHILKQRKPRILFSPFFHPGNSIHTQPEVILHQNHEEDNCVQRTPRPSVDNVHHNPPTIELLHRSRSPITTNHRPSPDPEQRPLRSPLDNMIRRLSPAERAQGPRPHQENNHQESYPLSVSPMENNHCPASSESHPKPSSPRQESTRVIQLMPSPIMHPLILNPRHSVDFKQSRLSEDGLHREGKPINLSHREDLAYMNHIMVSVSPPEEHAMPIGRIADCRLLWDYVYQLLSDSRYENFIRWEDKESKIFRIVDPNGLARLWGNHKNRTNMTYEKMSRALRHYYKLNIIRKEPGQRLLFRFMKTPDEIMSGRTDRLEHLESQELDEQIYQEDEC
Chain of ELF1 (P32519 whole entry): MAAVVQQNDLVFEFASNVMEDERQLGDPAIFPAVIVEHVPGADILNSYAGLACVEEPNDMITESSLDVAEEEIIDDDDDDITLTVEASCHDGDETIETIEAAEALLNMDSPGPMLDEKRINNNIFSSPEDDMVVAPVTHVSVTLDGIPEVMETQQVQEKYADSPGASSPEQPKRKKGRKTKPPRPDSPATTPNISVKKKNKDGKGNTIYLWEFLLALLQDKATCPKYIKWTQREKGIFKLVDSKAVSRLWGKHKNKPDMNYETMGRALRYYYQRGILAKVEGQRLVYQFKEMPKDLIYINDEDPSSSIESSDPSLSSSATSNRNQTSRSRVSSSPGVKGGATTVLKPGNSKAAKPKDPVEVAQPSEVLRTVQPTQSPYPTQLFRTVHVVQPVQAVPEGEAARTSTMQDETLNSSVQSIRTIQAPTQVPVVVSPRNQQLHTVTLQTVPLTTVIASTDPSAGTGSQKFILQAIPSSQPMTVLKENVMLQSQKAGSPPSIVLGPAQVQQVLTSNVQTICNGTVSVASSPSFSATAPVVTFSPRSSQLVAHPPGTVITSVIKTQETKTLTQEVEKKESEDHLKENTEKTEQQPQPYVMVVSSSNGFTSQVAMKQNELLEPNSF
Chain of SPIB (Q01892 whole entry): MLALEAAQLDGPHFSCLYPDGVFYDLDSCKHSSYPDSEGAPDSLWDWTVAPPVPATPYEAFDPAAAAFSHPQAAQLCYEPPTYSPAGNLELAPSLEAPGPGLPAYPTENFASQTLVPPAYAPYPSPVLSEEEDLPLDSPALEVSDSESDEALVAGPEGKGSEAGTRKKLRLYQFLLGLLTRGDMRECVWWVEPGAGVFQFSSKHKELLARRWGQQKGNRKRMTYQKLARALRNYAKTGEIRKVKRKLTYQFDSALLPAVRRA

## AACTGT
GABPA
  binding signal: 1.01 fold enrichment (6-mer frequency, TF over GST control)
ELF1
  binding signal: 1.02 fold enrichment (6-mer frequency, TF over GST control)
ELK3
  binding signal: 1.06 fold enrichment (6-mer frequency, TF over GST control)
ETV5
  binding signal: 1 fold enrichment (6-mer frequency, TF over GST control)
ELF3
  binding signal: 1.09 fold enrichment (6-mer frequency, TF over GST control)
ETV6
  binding signal: 1.04 fold enrichment (6-mer frequency, TF over GST control)

## GGATAC
ERG
  binding signal: 1.09 fold enrichment (6-mer frequency, TF over GST control)
EHF
  binding signal: 1.01 fold enrichment (6-mer frequency, TF over GST control)
SPIB
  binding signal: 1 fold enrichment (6-mer frequency, TF over GST control)
ETV5
  binding signal: 1.01 fold enrichment (6-mer frequency, TF over GST control)
ETV1
  binding signal: 1.06 fold enrichment (6-mer frequency, TF over GST control)
SPDEF
  binding signal: 1.43 fold enrichment (6-mer frequency, TF over GST control)
ETV3
  binding signal: 1 fold enrichment (6-mer frequency, TF over GST control)
